Source: PubChem BioAssay
MCL1-BIM inh: inhibitors of MCL1 binding to BIM-BH3, primary screen, biochemical, fluorescence polarization; inhibition, % at 10.9 µM; Induced myeloid leukemia cell differentiation protein Mcl-1 (Homo sapiens), Q07820; AID 2057, 2009; 0.68% of 320,000 active; GST-MCL1 / FITC-Bim-BH3 fluorescence polarization;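 active means inhibition above the mean inhibition of all tested compounds plus 3 SD, set per campaign, cut at about 40% in these data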;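 further: higher means more loss of mP so more displacement of Bim peptide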
GLD-1 TGE inh: GLD-1/TGE RNA complex disruptors, primary screen, biochemical, fluorescence polarization | 0.44% of 320,000 active | purified GLD-1 + fluorescein TGE RNA | inhibition, % at 5.96 µM;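 active means percent inhibition above a per-plate cutoff, the plate mean of test compounds plus 3 SD, cut at about 30% in these data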
Target sequence (Q17339 whole entry, looked up): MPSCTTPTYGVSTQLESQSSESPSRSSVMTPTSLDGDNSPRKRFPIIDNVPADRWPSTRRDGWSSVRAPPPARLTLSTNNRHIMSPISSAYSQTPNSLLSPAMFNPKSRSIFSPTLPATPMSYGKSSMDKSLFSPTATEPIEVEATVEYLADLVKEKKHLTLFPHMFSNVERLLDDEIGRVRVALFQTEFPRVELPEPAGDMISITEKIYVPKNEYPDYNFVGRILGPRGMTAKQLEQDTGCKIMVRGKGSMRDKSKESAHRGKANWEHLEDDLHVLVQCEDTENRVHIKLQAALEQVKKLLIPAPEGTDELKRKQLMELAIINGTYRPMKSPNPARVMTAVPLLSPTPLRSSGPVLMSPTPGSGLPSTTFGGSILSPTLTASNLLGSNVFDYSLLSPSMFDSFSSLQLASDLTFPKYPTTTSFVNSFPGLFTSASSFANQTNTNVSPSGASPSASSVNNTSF
E coli Lon inh: inhibitors of E. coli Lon protease, primary screen, biochemical, fluorescence polarization; purified E. coli Lon protease; inhibition, % at 7.94 µM; 0.42% of 360,000 active; in the data active means inhibition above about 13%, passing the limit was not always enough
MEX-5 binding: MEX-5 zinc finger RNA-binding disruptors – biochemical, C. elegans, fluorescence polarization, MLPCN library, primary screen | MEX-5/FITC-TCR2 RNA binding; stronger effect = lower value | activity score (negative = inhibition of binding), % at 10 µM | 0.38% of 300,000 active;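 active means inhibition past about -25% in most replicates, and total fluorescence under double the plate's negative control median, limit read from the data; inconclusive means replicates evenly split on the limit, or fluorescence at least double controls; inactive means too little inhibition in most replicates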
EBV gp42 inh: Epstein-Barr virus gp42 inhibitors, primary screen, biochemical, uHTS, fluorescence polarization; AID 1085, 2008; inhibition, % (tested at 21.74 µM); 0.42% of 220,000 active; Glycoprotein 42 (Epstein-Barr virus (strain AG876)), Q1HVG2; Fluorescence polarization binding assay, mP read-out; in the data active means inhibition above about 50%
BCLXL inh: inhibitors of human Bcl-xL, primary screen, biochemical, fluorescence polarization, HTS. GST-Bcl-xL / FITC-Bim BH3 peptide fluorescence polarization. inhibition, % at 10.9 µM. 0.7% of 320,000 active. AID 2129, 2009;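 active means inhibition above the mean of all tested compounds plus 3 SD, cutoff set per campaign, cut at about 30% in these data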;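 further: inhibitors lower millipolarization by displacing the labeled peptide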
A number is an active result; - = inactive; ? = inconclusive; . = not tested or not shown. This is a sample that favours compounds with a hit; in the whole collection about 1.5% have one here.

SMILES	MCL1-BIM inh	GLD-1 TGE inh	E coli Lon inh	MEX-5 binding	EBV gp42 inh	BCLXL inh
CC(C)(C)NC(=O)CC1C[C@H](C(=O)N2CCCCC2)[C@@]2(CCc3ccccc3)c3[nH]c4ccccc4c3CCN2C1=O (stereo partly drawn)	.	-	-	.	.	.
O=C(NC(Cc1ccccc1)C(=O)N1CCN(c2ccc(F)cc2)CC1)c1ccccc1 (stereo not drawn)	.	.	-	.	.	.
Nc1c(S(=O)(=O)c2ccccc2)c2nc3ccccc3nc2n1Cc1ccco1	-	47	-	-	62	-
Cc1cnc(C(=O)NNC(=O)c2ccc(Br)cc2)cn1	-	-	-	-41	.	-
N#CC(C#N)=C1C=C2C=C(N3CCOCC3)CCC2CC1 (stereo not drawn)	.	.	-	?	-	.
O=[N+]([O-])c1ccc(O)c2ncccc12	-	-	-	-	-	-
COc1ccc2nc(N3C(=O)/C(=C/c4ccc(Cl)cc4)NC3=S)sc2c1	.	.	-	.	54.5	.
COc1ccc(C(=O)NCc2ccc3c(c2)cc(C)n3C)cc1OC	-	-	-	-	-	37
O=C(O)CSc1cccc[n+]1[O-]	-	-	-	-	-	-
O=[N+]([O-])c1ccc2nc(-c3cccnc3)[nH]c2c1	-	-	-	-	.	-
Cc1cc(C)c(NC(=O)CNC(=O)CSc2nnc(N)s2)c(C)c1	-	-	-	-	.	-
Cn1ccc2c(-c3ccc(C(N)=O)cc3)cc3c(c21)C1CCC3C1 (stereo not drawn)	.	.	-	.	.	.
CCCCC1=CC2=C(c3ccco3)C(=O)C(C)(OC(=O)c3ccc(OC)cc3)C(=O)C2=CN1Cc1ccccc1 (stereo not drawn)	-	44	-	-	52	37
Cc1ccc(C)c(-n2cc(CNCCc3cnccn3)c(-c3ccccc3)n2)c1	-	-	39	-	-	-
O=[N+]([O-])c1cccc(-c2cn3nc(-c4ccccc4)c(-c4ccccc4)nc3n2)c1	-	-	-	-44	72	-
CN(C)c1ncnc2c1NC1=C(S2)C(=NCCCC(=O)O)CC(C)(C)C1	-	-	-	-	-	32
Cc1nn(-c2ccc(Br)cc2)c(=O)c2ccccc12	-	-	-	-	.	30.8
N#CC(C#N)=C(N)CSc1cccc[n+]1[O-]	-	-	-	-	-	30
O=C1OC2(c3ccccc31)c1cc(I)c(O)c(I)c1Oc1c2cc(I)c(O)c1I	87.1	51.0	.	.	.	88.0
O=C(Nc1ncccc1O)c1ccc(Oc2ccccc2)cc1	-	-	-	-	.	-
Cc1[nH]c(=O)c(C#N)c2c1COC(C)(C)C2	-	-	-	-	-	-
Cc1coc2cc3oc(=O)c(CCC(=O)N4CCC(C(=O)O)(c5ccccc5)CC4)c(C)c3cc12	-	-	-	-	.	-
CCCCCCCNC(=O)C1(CC2CC(c3ccc(Cl)cc3)=NO2)CCN(C(=O)CCCCCBr)CC1 (stereo not drawn)	-	-	-	-	.	-
Cc1nn(C)cc1S(=O)(=O)N1CCN(Cc2ccc(F)cc2Cl)CC1	-	-	-	-	-	-
O=C(CSc1nc(-c2ccccc2)nc2c1Cc1ccccc1O2)Nc1ccc(C(=O)O)cc1	.	.	-	.	87	.
SMILES	MCL1-BIM inh	GLD-1 TGE inh	E coli Lon inh	MEX-5 binding	EBV gp42 inh	BCLXL inh
O=C(CSc1ccsc1[N+](=O)[O-])Nc1cccc(F)c1	.	.	-	-	62	.
CC1=C(C#N)C(=O)N(C2CCS(=O)(=O)C2)C(=O)/C1=C\c1ccc(C)o1 (stereo not drawn)	52	-	.	?	118	30
CCOc1cc(/C=C2\SC(=Nc3ccc(CC)cc3)NC2=O)ccc1OCC(=O)O	-	-	-	-43.6	.	-
O=C(COC(=O)Cc1ccccc1F)Nc1cccc(S(=O)(=O)NC2=NCCCCC2)c1	-	-	-	-	-	-
Nc1c(S(=O)(=O)c2ccccc2)c2nc3ccccc3nc2n1CCN1CCOCC1	-	-	-	-	-	-
CCOC(=O)/C=c1\s/c(=C\c2ccc3cc(OC)ccc3c2)c(=O)n1CC(=O)NCC1CCCO1 (stereo not drawn)	-	-	-	-47	-	-
Nc1ccc2c(c1Cl)C(=O)c1ccc(N)c(Cl)c1C2=O	.	.	-	-	76	.
CCOc1ccc(NC(=O)CN(C)C(=O)c2cc(S(=O)(=O)N(C)C)ccc2N2CCCC2)cc1OCC	-	-	-	-	.	-
CCN(CC)S(=O)(=O)c1ccc(C(=O)/C=C/c2ccc(-c3ccc([N+](=O)[O-])cc3)o2)cc1	-	-	-	-	86.2	-
NC(=O)c1cc2ccccc2oc1=NCc1ccccc1	-	-	-	-	-	-
O=C(O)CCCCCN1C(=O)/C(=C\c2ccc(-c3ccc(Cl)cc3)o2)SC1=S	-	-	-	-	-	-
COc1ccc(C=C2C(=O)OC(C)(C)OC2=O)cc1OC	-	-	-	-50.5	-	-
COc1ccc(C)cc1Nc1n[n+](C)c(-c2c3ccccc3cc3ccccc23)s1	-	-	.	-	.	32
Cc1ccc(CN(C)C(=O)CC2C(=O)NCCN2CC2CCCCC2)cc1 (stereo not drawn)	-	-	-	-47.6	-	-
O=C1COc2ccc(C(=O)COC(=O)c3cc(S(=O)(=O)N4CCOCC4)ccc3F)cc2N1	-	-	-	-	.	60
CNS(=O)(=O)c1cn(CC(=O)NCc2ccccc2OC)cc1S(=O)(=O)NC	-	-	-	-	.	-
CCOc1ccc(N/C=C/C(=O)c2ccc(OC)cc2)c([N+](=O)[O-])c1	-	-	-	-	59	-
CCN(CC)c1ccc(C=N/C(C#N)=C(\N)C#N)cc1	-	-	-	-109.4	-	-
COc1cccc(OC)c1OCc1cc(C2C3CCCC=C3C(C#N)=C(N)C2(C#N)C#N)c(C)cc1C (stereo not drawn)	-	-	-	-	-	-
Cc1c(C)c2cc(Cl)c(O)c(CN(C)C)c2oc1=O	-	-	-	-	-	-
Cc1ccc(C)c(Cn2c3ccccc3c3cnn(CC(=O)NCCCN4CCOCC4)c(=O)c32)c1	-	-	-	-	.	-
CS(=O)(=O)Nc1ccc(C(=O)NCCc2ccccc2)cc1	-	-	-	-	-	145
CCC[n+]1c2ccccc2cc2ccccc21	-	-	-	-	.	37
O=C(N1CCCC1)C12CC3CC(CC(Cl)(C3)C1)C2	-	-	-	-	.	-
COc1ccc(N/C=C/C(=O)c2ccc3c(c2)OCO3)cc1OC	-	-	-	-34	-	-
O=C1C2C3C=CC(CC3)C2C(=O)N1c1ccc(F)cc1 (stereo not drawn)	-	-	-	-	.	-
Cc1ccc(C(=O)Nn2cnnc2)cc1	-	-	-	-	.	-
COc1ccc(OC)c(S(=O)(=O)NCCCN2CCCC2=O)c1	-	-	-	-	.	-
